Reference: PubChem BioAssay (NCATS)
Results filed as inconclusive are left out. The source made the active and inactive calls. Calls come from the whole dose curve; as a rule, active = well fitted curve in the direction sought with a large enough effect; inconclusive = small, poorly fitted or top-dose-only effect, or another doubt; inactive = no such curve, though single readings can be large; an effect the other way counts as inactive or inconclusive.

Tests used:
[1] = Quantitative High-Throughput drug screen in 47 multiple myeloma cell lines against the NCATS MIPE library collection: KMS26_JCRB cell viability assay (AID 1918975); conditions: KMS26 myeloma cells viability, CellTiter-Glo ATP, 48 h; note: potency is the fitted concentration of half-maximal effect; nearly all actives have a fitted effect of over 45% in size
Outline: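 qHTS of the MIPE 4.0 collection: 500 myeloma cells/well, 48 h drug exposure at 37C in 5% CO2, then CellTiter-Glo for 5 min at room temperature before luminescence reading.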

[2] = Quantitative High-Throughput drug screen in 47 multiple myeloma cell lines against the NCATS MIPE library collection: MMM1_PLB cell viability assay (AID 1918976); conditions: MMM1 myeloma cells viability, CellTiter-Glo, 48 h; series mostly up to 45.8 µM; note: nearly all actives have a fitted effect of over 35% in size; note: potency is the fitted concentration of half-maximal effect
Source text: (§1) PI: Beverly A. Mock Ph.D.
(§2) Laboratory of Cancer Biology and Genetics,
(§3) Center for Cancer Research, National Cancer Institute,
(§4) National Institute of Health, Bethesda, Maryland
(§5) Drug resistance and disease progression are common in multiple myeloma (MM) patients, underscoring the need for new therapeutic combinations. […] We hypothesized that effective combinations would reduce MYC expression and enhance p16 activity. […] These preclinical data identify potentially useful drug combinations for evaluation in drug-resistant MM and reveal potential mechanisms of combined drug sensitivity.
(§6) Described herein is the primary MIPE qHTS used to cherrypick compounds. Validated compounds were then further tested for potential synergistic activiy.
[1] Peat TJ, Gaikwad SM, Dubois W, Gyabaah-Kessie N, Zhang S, Gorjifard S, Phyo Z, Andres M, Hughitt VK, Simpson RM, Miller MA, Girvin AT, Taylor A, Williams D, D'Antonio N, Zhang Y, Rajagopalan A, Flietner E, Wilson K, Zhang X, Shinn P, Klumpp-Thomas C, McKnight C, Itkin Z, Chen L, Kazandijian D, Zhang J, Michalowski AM, Simmons JK, Keats J, Thomas CJ, Mock BA. Drug combinations identified by high-throughput screening promote cell cycle transition and upregulate Smad pathways in myeloma. Cancer Lett. 2023 Aug 1;568:216284. doi: 10.1016/j.canlet.2023.216284. Epub 2023 Jun 24. PMID: 37356470; PMCID: PMC10408729.
SEQUENCE No. (e.g., 1, 2, 3, etc.); […] (e.g., Cells, Incubation, Reagent, etc.); VALUE and DESCRIPTION.
1; Cells; 5 uL; white, solid bottom 1536-well Greiner assay plate.
2; Compounds; 23 nL; Kalypsis pin tool (Wako USA) equipped with a 1536-well pin head to transfer to the assay plates.
3; Incubation; 48 hours; 37C incubation.
4; Reagent;5uL; CellTiter Glo (Promega).
(§7) 5; Detector; 425V; Luminescence; Viewlux PerkinElmer. […]
(§8) 1. […] Briefly, the corresponding myeloma cell lines were screened in 1,536-well plates with 500 cells, 5-uL per well for inhibition of cell viability (assessed by measuring ATP levels with CellTiterGlo). […]
(§9) 5. Signal was measured as median relative luminescence units on a ViewLux (PerkinElmer) multiplate reader. […]

[3] = Quantitative High-Throughput drug screen in 47 multiple myeloma cell lines against the NCATS MIPE library collection: MOLP8_DSMZ cell viability assay (AID 1918977); conditions: MOLP8 myeloma viability, CellTiter-Glo ATP luminescence, 48 h; series mostly up to 45.8 µM; note: nearly all actives have a fitted effect of over 45% in size; note: potency is the fitted concentration of half-maximal effect
Outline: (§10)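 ATP-based CellTiter-Glo luminescence after 48 h drug exposure (37 °C, 5% CO2) of 500 myeloma cells per well. DMSO-only wells set 100% viability, media-only wells 0%; MIPE 4.0 library added by pin tool.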

[4] = Quantitative High-Throughput drug screen in 47 multiple myeloma cell lines against the NCATS MIPE library collection: NCIH929_DSMZ cell viability assay (AID 1918978); conditions: NCI-H929 myeloma viability, CellTiter-Glo ATP, 48 h; series mostly up to 45.8 µM; note: nearly all actives have a fitted effect of over 35% in size; note: potency is the fitted concentration of half-maximal effect
Outline: as §10

[5] = Quantitative High-Throughput drug screen in 47 multiple myeloma cell lines against the NCATS MIPE library collection: MM1S_ATCC cell viability assay (AID 1918980); conditions: MM1S myeloma viability, CellTiter-Glo ATP luminescence, 48 h; note: potency is the fitted concentration of half-maximal effect; nearly all actives have a fitted effect of over 45% in size
Outline: as §10

[6] = Quantitative High-Throughput drug screen in 47 multiple myeloma cell lines against the NCATS MIPE library collection: MM1R_ATCC cell viability assay (AID 1918981); conditions: MM1R multiple myeloma cells, CellTiter-Glo viability, 48 h; series mostly up to 45.8 µM; note: nearly all actives have a fitted effect of over 35% in size; note: potency is the fitted concentration of half-maximal effect
Outline: as §10

[7] = Quantitative High-Throughput drug screen in 47 multiple myeloma cell lines against the NCATS MIPE library collection: LP1_DSMZ cell viability assay (AID 1918982); conditions: LP1 myeloma viability, CellTiter-Glo ATP luminescence, 48 h; series mostly up to 45.8 µM; note: nearly all actives have a fitted effect of over 35% in size; note: potency is the fitted concentration of half-maximal effect
Outline: as §10

[8] = Quantitative High-Throughput drug screen in 47 multiple myeloma cell lines against the NCATS MIPE library collection: KMS28PE_JCRB cell viability assay (AID 1918983); conditions: KMS28PE multiple myeloma viability, CellTiter-Glo ATP, 48 h
Outline: as §10

[9] = Quantitative High-Throughput drug screen in 47 multiple myeloma cell lines against the NCATS MIPE library collection: L363_DSMZ cell viability assay (AID 1918984); conditions: L363 myeloma viability, CellTiter-Glo ATP luminescence, 48 h; series mostly up to 45.8 µM; note: nearly all actives have a fitted effect of over 40% in size; note: potency is the fitted concentration of half-maximal effect
Outline: as §10

[10] = Quantitative High-Throughput drug screen in 47 multiple myeloma cell lines against the NCATS MIPE library collection: OCIMY1_PLB cell viability assay (AID 1918979); conditions: OCI-MY1 myeloma viability, CellTiter-Glo ATP, 48 h; series mostly up to 45.8 µM; note: nearly all actives have a fitted effect of over 35% in size
Source text: as §1, §2, §3, §4, §5, §6
[1] […]
as §7, §8, §9

Measured: Potency

C[C@@H]1C[C@@H]([C@H](O)CC2CC(=O)NC(=O)C2)C(=O)[C@@H](C)C1
active: [1] 132 nM | [2] 662 nM | [3] 296 nM | [4] 1.87 µM | [5] 4.18 µM | [6] 1.66 µM | [7] 118 nM | [8] 1.18 µM | [9] 743 nM

O=C(O)c1nn(Cc2ccc(Cl)cc2Cl)c2ccccc12
inactive: [2] | [3] | [4] | [6] | [7] | [9]

COc1ccc(C(=O)N2CCCC2=O)cc1
active: [5] 0.296 µM
inactive: [3] | [6]

COC(=O)C1=CCCN(C)C1
inactive: [4] | [10] | [6] | [7] | [9]
active: [2] 1050 nM
